The text below walks through data of PubChem BioAssay (NCI).

Molecules are shown by their SMILES. Compounds without any hit were thinned out: in the full panel of roughly 79,000, 15% have a hit. Values without a mark were called inactive. Calls of active or inactive are those of the source. No stated cut-off is given here; in the data, active means growth inhibition above about 70%; inactive means the rest.

One experiment can be described thus: NCI Yeast Anticancer Drug Screen. Data for the rad50 strain (AID 155).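 Further: 0% = growth of vehicle-only cultures of the same strain.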 The settings on record: S. cerevisiae rad50 strain growth inhibition; at 50.0 µM; active compounds read high. In a few lines: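 Readout: growth inhibition relative to vehicle-treated cultures. Compound exposure was carried out in a genetically defined yeast strain deficient in DNA damage repair.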
Turning to `COc1cccc(/C=N\c2nc(-c3ccccc3Cl)cs2)c1O`, the growth inhibition is 44%.
The same measure, in the same setting: in the case of `COC(=O)C1CCC(=O)N1C(c1ccc(OC)cc1)c1ccc(OC)cc1` (stereo not given) it was -26.6%; in that of `O=C(Nc1ccc(Cl)c([N+](=O)[O-])c1)Oc1ccc2ccccc2c1`, 14.6%; in that of `COc1ccc(CCN=Cc2ccc(Cl)cc2)cc1OC`, -3.55%.
Same read-out and setting: in the case of `C1CCC2(CC1)OCCS2` it was 24.6%; in that of `Nc1ccc(O)c(C(=O)O)c1`, 24.1%; in that of `O=S(=O)(OCC1CC2CCC1CC2)c1ccc(Br)cc1` (stereo not given), -17.1%.
In the case of `O=C(NC(CSSCC(NC(=O)OCc1ccccc1)C(=O)O)C(=O)O)OCc1ccccc1` (stereo not given), the growth inhibition was -8.6%.
As for `CN(C)CC(N)C(=O)O` (stereo not given), the growth inhibition was -4.35%.
Regarding `COC(=O)c1oc([N+](=O)[O-])c(-c2ccccc2)c1-c1ccccc1`, the growth inhibition was 6.95%.
With `COC(=O)c1cc(C(=O)OC)cc([N+](=O)[O-])c1`, the growth inhibition is -6.4%.
Consider `CS/C(=C\c1ccc2ccccc2[n+]1C)N1CCN(CCCO)CC1`, for which the growth inhibition is 23.4%.
Take `Cc1c(O)nc(N)[nH]c1=O`: the growth inhibition is 2.65%.
Still for that read-out and setting: under `CCCC(=O)c1ccc2c(c1)CCc1cc(O)ccc1-2` stands 13.8%; under `C=CCC(O)CC=C`, -8%; under `CCC(c1ccc(OC)cc1)c1cc2c(cc1OCCO)OCO2` (stereo not given), 70.9% (active).
Regarding `C(#CCN1CCOCC1)CCCN1CCOCC1`, the growth inhibition is 1.2%.
Take `O=C1NC(N2CCCCC2)=N/C1=C\c1ccccc1`: the growth inhibition is 25.7%.
Turning to `CC(=O)C(C(=O)C(=O)Nc1cc(Cl)c(Cl)cc1Cl)c1csc(N)n1` (stereo not given), the growth inhibition was -14.7%.
On the same count and under the same terms, under `CCOC(=O)C(C=Nc1ccc(S(N)(=O)=O)cc1)C(=O)OCC` stands -8.15%.
For the compound `O=C1CCCCCCCCCCC1Cc1cc(O)c(CC2CCCCCCCCCCC2=O)cc1O` (stereo not given), the growth inhibition was -1.2%.
Same read-out and setting: in the case of `COc1ccc(Cc2c[nH]c3cc(OC)c(OC)cc23)cc1OC` it was -22.8%; in that of `CC(C)(C)C(C)(C)CC(N)=O`, 7.25%; in that of `Cn1c(N)c(N=O)c(=O)n(C)c1=O`, -28.9%.
Regarding `O=C(COc1ccccc1Cl)N1N=C(c2ccccc2)CC1(O)c1ccccc1` (stereo not given), the growth inhibition was -4.25%.
In the case of `O=[N+]([O-])c1cc(/C=N/NS(=O)(=O)c2ccc(F)cc2)c(O)c([N+](=O)[O-])c1`, the growth inhibition was 10.2%.
As for `Cc1ccc2nc[nH]c2c1`, the growth inhibition was 0.35%.
On the same count and under the same terms, in the case of `C=CCOc1ccc(N)c([N+](=O)[O-])c1` it was 42.1%.
In the case of `COc1ccc(CCNC(=O)Cc2ccc(Cl)cc2)cc1OC`, the growth inhibition was 3.65%.
In the case of `CC1=CC(=O)/C(=C/n2c(=S)[nH]c3ccc([N+](=O)[O-])cc32)C(=O)O1`, the growth inhibition is 2.1%.
On the same count and under the same terms, in the case of `C[N+](C)(C)CCC(=O)N1C/C(=C\c2ccccc2)C(=O)/C(=C/c2ccccc2)C1` it was -35.6%.
For `OCCCCCCO`, the growth inhibition was -2.55%.
In the case of `CCN(CC)/[N+]([O-])=N/O`, the growth inhibition was 26.6%.
As to `CC(C)(O)c1cc2nc3ccccc3nc2n1CCO`, the growth inhibition was -19.6%.
Regarding `COC(CCCl)c1ccc(C)cc1` (stereo not given), the growth inhibition was -9.4%.
Same read-out and setting: under `Nc1ncnc2c(C3OC(CO)C(O)C3O)nsc12` (stereo not given) stands -6.8%; under `CCN(C)c1nc(N(C)CC)c2nc(N(C)CC)nc(N(C)CC)c2n1`, 1.95%.
In the case of `CCCC(=O)Nc1cccc(Cl)c1`, the growth inhibition was 16.2%.
As to `OCCCc1ccccc1`, the growth inhibition is -0.1%.
Regarding `COc1cc(C(O)C2(c3ccc(O)c(OC)c3)NC(=O)NC2=O)ccc1O` (stereo not given), the growth inhibition is -22.2%.

The next experiment is described as follows: NCI Yeast Anticancer Drug Screen. Data for the mec2-1 strain (AID 157). The settings on record: S. cerevisiae mec2-1 strain, at 50.0 µM, active compounds read high. In a few lines: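 Growth inhibition is read against vehicle-treated controls after compound exposure of the mec2-1 yeast strain, which is defective in DNA damage repair or cell cycle control.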
As for `COc1cccc(/C=N\c2nc(-c3ccccc3Cl)cs2)c1O`, the growth inhibition was 5.15%.
Still for that read-out and setting: under `COC(=O)C1CCC(=O)N1C(c1ccc(OC)cc1)c1ccc(OC)cc1` (stereo not given) stands 25.6%.
Same read-out and setting: in the case of `O=C(Nc1ccc(Cl)c([N+](=O)[O-])c1)Oc1ccc2ccccc2c1` it was 3%; in that of `COc1ccc(CCN=Cc2ccc(Cl)cc2)cc1OC`, -28.4%; in that of `C1CCC2(CC1)OCCS2`, 1.6%.
Take `Nc1ccc(O)c(C(=O)O)c1`: the growth inhibition was 11.2%.
On to `O=S(=O)(OCC1CC2CCC1CC2)c1ccc(Br)cc1` (stereo not given), for which the growth inhibition is 1.9%.
As to `O=C(NC(CSSCC(NC(=O)OCc1ccccc1)C(=O)O)C(=O)O)OCc1ccccc1` (stereo not given), the growth inhibition was -31.4%.
As to `CN(C)CC(N)C(=O)O` (stereo not given), the growth inhibition is -13.1%.
Regarding `COC(=O)c1oc([N+](=O)[O-])c(-c2ccccc2)c1-c1ccccc1`, the growth inhibition is 12.5%.
Take `COC(=O)c1cc(C(=O)OC)cc([N+](=O)[O-])c1`: the growth inhibition was -21.9%.
Turning to `CS/C(=C\c1ccc2ccccc2[n+]1C)N1CCN(CCCO)CC1`, the growth inhibition is 10%.
For the compound `Cc1c(O)nc(N)[nH]c1=O`, the growth inhibition was -24%.
For the compound `CCCC(=O)c1ccc2c(c1)CCc1cc(O)ccc1-2`, the growth inhibition was 1.35%.
`C=CCC(O)CC=C`: the growth inhibition was -47.5%.
The same measure, in the same setting: under `CCC(c1ccc(OC)cc1)c1cc2c(cc1OCCO)OCO2` (stereo not given) stands 66.3%; under `C(#CCN1CCOCC1)CCCN1CCOCC1`, -38.7%; under `O=C1NC(N2CCCCC2)=N/C1=C\c1ccccc1`, -8.45%.
In the case of `CC(=O)C(C(=O)C(=O)Nc1cc(Cl)c(Cl)cc1Cl)c1csc(N)n1` (stereo not given), the growth inhibition was -9.2%.
For `CCOC(=O)C(C=Nc1ccc(S(N)(=O)=O)cc1)C(=O)OCC`, the growth inhibition is 4.85%.
With `O=C1CCCCCCCCCCC1Cc1cc(O)c(CC2CCCCCCCCCCC2=O)cc1O` (stereo not given), the growth inhibition was 3%.
On to `COc1ccc(Cc2c[nH]c3cc(OC)c(OC)cc23)cc1OC`, for which the growth inhibition was -9%.
Same read-out and setting: in the case of `CC(C)(C)C(C)(C)CC(N)=O` it was -15.7%.
With `Cn1c(N)c(N=O)c(=O)n(C)c1=O`, the growth inhibition is -18.8%.
As for `O=C(COc1ccccc1Cl)N1N=C(c2ccccc2)CC1(O)c1ccccc1` (stereo not given), the growth inhibition was 10.1%.
Still for that read-out and setting: in the case of `O=[N+]([O-])c1cc(/C=N/NS(=O)(=O)c2ccc(F)cc2)c(O)c([N+](=O)[O-])c1` it was -11.2%.
As for `Cc1ccc2nc[nH]c2c1`, the growth inhibition is -21.9%.
Turning to `C=CCOc1ccc(N)c([N+](=O)[O-])c1`, the growth inhibition is 41.5%.
Turning to `COc1ccc(CCNC(=O)Cc2ccc(Cl)cc2)cc1OC`, the growth inhibition was -4.65%.
Regarding `CC1=CC(=O)/C(=C/n2c(=S)[nH]c3ccc([N+](=O)[O-])cc32)C(=O)O1`, the growth inhibition was -44.7%.
For the compound `C[N+](C)(C)CCC(=O)N1C/C(=C\c2ccccc2)C(=O)/C(=C/c2ccccc2)C1`, the growth inhibition is -15.2%.
Turning to `OCCCCCCO`, the growth inhibition was -15.6%.
As for `CCN(CC)/[N+]([O-])=N/O`, the growth inhibition is -14.8%.
For the compound `CC(C)(O)c1cc2nc3ccccc3nc2n1CCO`, the growth inhibition was -22.4%.
Consider `COC(CCCl)c1ccc(C)cc1` (stereo not given), for which the growth inhibition was -66.4%.
As for `Nc1ncnc2c(C3OC(CO)C(O)C3O)nsc12` (stereo not given), the growth inhibition is -23.6%.
On to `CCN(C)c1nc(N(C)CC)c2nc(N(C)CC)nc(N(C)CC)c2n1`, for which the growth inhibition was -3.4%.
As to `CCCC(=O)Nc1cccc(Cl)c1`, the growth inhibition was 9.05%.
On to `OCCCc1ccccc1`, for which the growth inhibition was -1.65%.
Take `COc1cc(C(O)C2(c3ccc(O)c(OC)c3)NC(=O)NC2=O)ccc1O` (stereo not given): the growth inhibition was 16.3%.
